Assay results from PubChem BioAssay (NCI).
The panel holds about 83,000 compounds, 20% with a hit somewhere; the sample as a whole holds those more often.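 A percent growth of 40 corresponds to 60% growth inhibition; 0 means no net growth; -100 means all cells died. Active threshold: below 10.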 A number with no mark means an inactive call. Active and inactive are the calls of the source.

Each compound was assayed on MDA-MB-468 breast (assay: NCI-60 one-dose screen, 48 h (100 = growth as untreated, 0 = no growth, -100 = all killed)). Settings: 10 µM unless noted.
`Cl.[Pt].[c-]1ccccc1-c1ccccn1.c1ccc(P(c2ccccc2)C([PH+](c2ccccc2)c2ccccc2)[PH+](c2ccccc2)c2ccccc2)cc1` was tested, and the growth was -6.8% (active). With `Cc1cn(-c2cc(F)cc(NC(=O)c3ccc(C)c(Nc4nccc(-c5cccnc5)n4)c3)c2)cn1` the growth was -63.4% (active). For `CN1CCC2(CC1)N=C(SCC(=O)Nc1cnc3ccccc3c1)C(c1ccc(Br)cc1)=N2`, the growth was -43.8% (active). For `CSc1ccc2c(c1)N(C(=O)/C(C#N)=C/c1c[nH]c3ccccc13)c1ccccc1S2`, the growth was 12%. With `OCc1cn(-c2ccc(Cl)cc2)nc1-c1ccc(O)cc1` the growth was 107%. `CCc1ccc(-c2nnc(COc3ccc(-c4nc5cc(Cl)c(Cl)cc5[nH]4)cc3OC)o2)cc1` was tested, and the growth was 76.4%. For `CC(C)c1ccc(C(=O)OCCCl)cc1`, the growth was 111%. For `CN(CCNCc1ccccn1)CCNCc1ccccn1`, the growth was -15.6% (active). Work on `Cc1ccncc1C(N)=O` yielded a growth of 93.8%. In the case of `O=C1c2c(c3c4cccnc4[nH]c3c3ccc4ccccc4c23)C(=O)N1CCN1CCOCC1`, the growth is reported as 62.8%. `COc1cccc(/C=C2\COc3ccc(O)cc3C2=O)c1` was tested, and the growth was 66.2%. Compound `Cc1ccc(C)n1-c1ccsc1C(=O)NNC(=O)CCl` has a growth of 88%. Work on `COc1ccc(-c2cc(-c3ccc(Cl)cc3)c(C#N)c(=O)n2CCCCCC(=O)Nc2ccccc2N)cc1` yielded a growth of 53.1%. In the case of `Cc1ccc2c(n1)C(=O)C(Cl)=C(Nc1cccc(C(F)(F)F)c1)C2=O`, the growth is reported as -65.2% (active). With `CN(C)CC(C)(C)C(=O)/C=C/c1ccccc1` the growth was -49% [25 µM] (active).
